Compound activity deposited in PubChem BioAssay by National Center for Advancing Translational Sciences (NCATS).
In the library only some 10% were active in any assay of this set; here they are far more common.
JMJD2A Tudor – blocks the human JMJD2A Tudor domain | O75164 | AlphaScreen JMJD2A-Tudor / H3K4me3 peptide binding | Potency, µM (top dose mostly 114 µM), without a hit: at the top dose activity change, negative = inhibition, hits mostly inhibitors | 390,000 tested, 4.4% active; further: potency means the concentration at half of the fitted maximal effect; on the % scale 0 is the no-effect control and ±100 the full control effect; nearly all actives have a fitted effect of over 50% in size
G9a inh – blocks human histone lysine methyltransferase G9a. Potency, µM (series often up to 102 µM), for the others: top-dose activity, negative = inhibition, most hits filed as inhibitors. G9a H3K9 monomethylation, AlphaScreen, 2 h. 350,000 tested, 8.8% active. Q96KQ7; further: potency means the concentration at half of the fitted maximal effect; on the % scale 0 is the no-effect control and ±100 the full control effect; nearly all actives have a fitted effect of over 75% in size
Target sequence (Q96KQ7 913-1193 limits assumed): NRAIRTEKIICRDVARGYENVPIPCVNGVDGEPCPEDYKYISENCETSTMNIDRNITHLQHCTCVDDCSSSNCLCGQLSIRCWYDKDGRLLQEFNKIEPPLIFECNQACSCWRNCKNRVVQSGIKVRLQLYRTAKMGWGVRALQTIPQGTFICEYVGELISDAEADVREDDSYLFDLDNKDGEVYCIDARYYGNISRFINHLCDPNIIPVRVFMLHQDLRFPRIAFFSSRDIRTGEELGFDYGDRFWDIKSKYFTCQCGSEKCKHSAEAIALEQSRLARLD
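Quantitative HTS format: methyltransferase activity on a biotin-tagged H3K9 peptide is measured by AlphaScreen, using a rabbit anti-monomethyl-H3K9 antibody with streptavidin donor and anti-IgG acceptor beads. Final levels are 20 nM enzyme, 500 nM peptide, 20 uM SAM; 2 h RT.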
CtBP-E1A blk – blocks the CtBP interaction with E1A. activity change, % (no concentration beside the values). AID 651724. 340,000 tested, 0.49% active. AlphaScreen GST-E1A/His-CtBP binding, 1536-well; hits give low values; in the data active means activity change below about -65%; inconclusive means mostly about -30% to -63%; further: on the % scale 0 is the no-effect control and ±100 the full control effect
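GST-E1A and His-tagged CtBP (125 nM each as 5X stock) were preincubated with pin-transferred compound for 2 h at 37 °C in the dark, then glutathione donor and nickel acceptor beads were added for 1 h before AlphaScreen reading.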
Six1-Eya2 blk – inhibitors of human Six1/Eya2 interaction. Q15475+O00167. AlphaScreen GST-Six1/His-Eya2 binding, biochemical; hits give low values. activity change, % (concentration not given with the values). 360,000 tested, 0.56% active; in the data active means activity change below about -65%; inconclusive means mostly about -30% to -63%; further: on the % scale 0 is the no-effect control and ±100 the full control effect
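AlphaScreen luminescence read after one hour at 37 °C in darkness. Pin-transferred compounds met GST-Six1 and His-Eya2 protein (5X stock 250 nM/500 nM) plus glutathione donor and Ni-chelate acceptor beads (5X, 50 ug/mL).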
HP1b binding inh – inhibitors of HP1-beta chromodomain binding to methylated histone tails; Potency, µM (doses to about 114 µM), for the others: top-dose activity change, negative = inhibition, most hits filed as inhibitors; 390,000 tested, 0.56% active; AID 540317; P83916; AlphaScreen HP1-beta / biotin-H3K9me3 peptide binding; further: potency means the concentration at half of the fitted maximal effect; nearly all actives have a fitted effect of over 70% in size
Target sequence (P83916 whole entry, looked up): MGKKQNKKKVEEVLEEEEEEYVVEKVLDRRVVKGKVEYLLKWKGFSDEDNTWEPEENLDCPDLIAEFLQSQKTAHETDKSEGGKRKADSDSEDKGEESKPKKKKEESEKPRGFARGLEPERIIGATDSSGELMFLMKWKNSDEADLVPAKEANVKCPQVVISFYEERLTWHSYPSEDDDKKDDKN
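Compound inhibition of the preformed complex between 50 nM HP1-beta and 50 nM biotinylated H3K9me3 peptide was read by AlphaScreen. Buffer was PBS pH 7.4 with 0.01% Tween-20. Incubations ran 30 min at room temperature, with 10 ug/mL donor/acceptor beads.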
BAZ2B inh – blocks human BAZ2B. Q9UIF8. AlphaScreen BAZ2B-H3K14Ac peptide displacement. Potency, µM (series often up to 114 µM), for the others: at the highest dose activity change, negative = inhibition, actives largely listed as inhibitors. 360,000 tested, 4.4% active. AID 504333; further: potency means the concentration at half of the fitted maximal effect; on the % scale 0 is the no-effect control and ±100 the full control effect; nearly all actives have a fitted effect of over 60% in size
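In this displacement format the biotinylated H3(5-23) peptide acetylated at Lys14 serves as ligand at 50 nM, with BAZ2B at 50 nM in PBS pH 7.4 containing 0.01% Tween-20. Donor and acceptor beads are 10 ug/mL final.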
* marks the source's active call; other numbers are inactive results; [ ] = another dose, or the depositor's remark. Unless noted, the call rests on the fitted dose curve; in most records, active means well fitted inhibition curve with a large enough effect; inconclusive means small, poorly fitted or top-dose-only effect; inactive means no such curve, though single readings can be large or run the other way.

`CC1CCCCC1NC(=O)C1CCC(CNc2c(N3CCCCC3)c(=O)c2=O)CC1` (stereo unspecified) gave JMJD2A Tudor -10.0%, G9a inh -3.2%, CtBP-E1A blk 3.3, Six1-Eya2 blk 5.8, HP1b binding inh 5.0% and BAZ2B inh 0.3%.
Cc1ccc(C(=O)N2CCN(c3ccc(NC(=O)COc4ccccc4C)cc3)CC2)cc1 was read as JMJD2A Tudor inconclusive, G9a inh 39.8µM*, CtBP-E1A blk -11.4, Six1-Eya2 blk -24.5, HP1b binding inh -17.2% and BAZ2B inh 35.5µM*.
Cc1ccc(-c2nc3ccccc3n2C)o1 was read as JMJD2A Tudor -19.7%, G9a inh 12.6µM*, CtBP-E1A blk -0.8, Six1-Eya2 blk -0.1, HP1b binding inh 14.9% and BAZ2B inh -26.1%.
CCn1c(CN2CCN(c3cccc(C)c3C)CC2)n[nH]c1=S was read as JMJD2A Tudor -13.4%, G9a inh 7.94µM*, CtBP-E1A blk 0.0, Six1-Eya2 blk 6.7, HP1b binding inh 24.8% and BAZ2B inh -7.8%.
Screening COc1ccc(Oc2ncc3ncc(=O)n(Cc4cccs4)c3n2)cc1 returned G9a inh 0.8%[12.7 µM].
`CC(Sc1nnc(N)s1)C(=O)NCc1ccc2c(c1)OCO2` (stereo unspecified) gave JMJD2A Tudor -15.8%, G9a inh 13.8%[12.7 µM], Six1-Eya2 blk 0.9, HP1b binding inh 26.5% and BAZ2B inh -0.3%.
For COc1ccc(NC(=O)CSc2nc3ccccc3n2CC(=O)N2CCCC(C)C2)cc1 (stereo unspecified) the results were JMJD2A Tudor 9.3%, G9a inh 1.7%[12.7 µM], HP1b binding inh 34.8% and BAZ2B inh -15.6%.
NC(=O)N=Nc1c(O)[nH]c2ccc([N+](=O)[O-])cc12 was read as JMJD2A Tudor -21.5%, CtBP-E1A blk -71.6*, Six1-Eya2 blk inconclusive, HP1b binding inh 29.7% and BAZ2B inh -12.5%.
Screening Nc1cc(N)cc(C(=O)c2ccccc2)c1 returned CtBP-E1A blk -0.2 and Six1-Eya2 blk -7.0.
`CCC(=O)NC(c1ccc(Cl)cc1Cl)c1ccc2cccnc2c1O` (stereo unspecified) gave JMJD2A Tudor -28.1%, G9a inh 16.5%, CtBP-E1A blk inconclusive, Six1-Eya2 blk -80.1*, HP1b binding inh 40.3% and BAZ2B inh -4.6%.
`Cc1nc(COc2ccccc2Cl)sc1-c1ccnc(N)n1` gave JMJD2A Tudor -15.9%, G9a inh 4.3%, CtBP-E1A blk -0.2, Six1-Eya2 blk 4.3, HP1b binding inh 0.3% and BAZ2B inh -14.4%.
For CCc1nnc(NS(=O)(=O)c2ccc(N/C=C\C(=O)c3ccc(C)cc3)cc2)s1 the results were JMJD2A Tudor inconclusive, G9a inh -31.5%[59 µM], CtBP-E1A blk -10.6, Six1-Eya2 blk -16.8, HP1b binding inh 19.0% and BAZ2B inh inconclusive.
`COc1cccc(/C=N/Nc2nnc(C)n2N)c1OCc1ccccc1Cl` gave JMJD2A Tudor -29.8%, G9a inh 22.4µM*, CtBP-E1A blk -3.5, Six1-Eya2 blk -0.4, HP1b binding inh 8.4% and BAZ2B inh 15.6%.
For c1cc2c(cn1)cnc1cscc12 the results were JMJD2A Tudor 10.0%, G9a inh 79.4µM*, CtBP-E1A blk 10.2, Six1-Eya2 blk -6.9, HP1b binding inh 32.3% and BAZ2B inh -0.9%.
`COc1cccc(C2/C(=C(/O)c3ccc4c(c3)CC(C)O4)C(=O)C(=O)N2c2nnc(C)s2)c1` (stereo unspecified) gave JMJD2A Tudor -34.4%, G9a inh 39.8µM*, CtBP-E1A blk 5.8, Six1-Eya2 blk -0.7, HP1b binding inh 7.8% and BAZ2B inh -24.9%.
`Cc1csc(=Nc2ccccc2)n1Cc1ccco1` gave JMJD2A Tudor 44.7µM*, G9a inh 39.8µM*, Six1-Eya2 blk -9.8, HP1b binding inh inconclusive and BAZ2B inh 63.1µM*.
Cc1ccc(/C=C2/NC(=O)N(Cc3ccc(Br)cc3)C2=O)o1 was read as JMJD2A Tudor 50.1µM*, G9a inh 31.6µM*, CtBP-E1A blk 14.2, Six1-Eya2 blk -3.7, HP1b binding inh -2.3% and BAZ2B inh -12.9%.
For COc1ccccc1C(=O)NCC(=O)OCC(=O)c1ccc2c(c1)-c1ccccc1C2 the results were JMJD2A Tudor -12.4%, G9a inh -5.5%[59 µM], CtBP-E1A blk -13.9, Six1-Eya2 blk 1.6, HP1b binding inh 15.6% and BAZ2B inh -5.9%.
Screening Cc1nc2n(n1)C(c1ccccc1)C1=C(CC(c3ccco3)CC1=O)N2 (stereo unspecified) returned JMJD2A Tudor -19.4%, G9a inh 44.7µM*, CtBP-E1A blk 12.9, Six1-Eya2 blk 5.7, HP1b binding inh 13.5% and BAZ2B inh 17.5%.
Screening CCCCNC(=S)NC(C)(C)CO returned JMJD2A Tudor -9.7%, G9a inh 11.2µM*, Six1-Eya2 blk 1.3, HP1b binding inh 19.9% and BAZ2B inh -3.2%.
`NNC(=O)c1[nH]c2ccc([N+](=O)[O-])cc2c1-c1ccccc1` gave JMJD2A Tudor -28.9%, G9a inh inconclusive, Six1-Eya2 blk -8.0, HP1b binding inh 22.3% and BAZ2B inh -15.0%.
Screening CCOC(=O)c1ccc2c(c1)n(CC)c(C)[n+]2CC returned JMJD2A Tudor -2.4%, G9a inh inconclusive, CtBP-E1A blk 0.0, Six1-Eya2 blk 0.0, HP1b binding inh 15.8% and BAZ2B inh -32.4%.
O=C(O)C/C=C(\NC(=O)OCc1ccccc1)C(=O)OCc1ccccc1 was read as JMJD2A Tudor 17.9%, G9a inh 50.1µM*, Six1-Eya2 blk 1.5 and HP1b binding inh 71.7%.
For CN(C)/C=C1\SC(=S)N(c2ccc(Br)cc2)C1=O the results were JMJD2A Tudor inconclusive, G9a inh 44.7µM*, CtBP-E1A blk -11.2, Six1-Eya2 blk -27.6, HP1b binding inh -10.6% and BAZ2B inh 39.8µM*.
For COC(=O)c1ccc(Oc2ccc(C(F)(F)F)cn2)cc1 the results were JMJD2A Tudor 33.6%, G9a inh 60.5%, CtBP-E1A blk -0.2, Six1-Eya2 blk 12.1, HP1b binding inh 82.7% and BAZ2B inh 41.1%.
Screening N=C1/C(=C\c2ccc(-c3cccc(Cl)c3)o2)C(=O)N=C2SC=C(c3ccccc3)N12 returned JMJD2A Tudor inconclusive, G9a inh 44.7µM*, CtBP-E1A blk -6.7, Six1-Eya2 blk -9.3, HP1b binding inh inconclusive and BAZ2B inh inconclusive.
